Test results: PubChem BioAssay AID1986 (Sanford-Burnham Center for Chemical Genomics, 2009)
Out of some 290,000 compounds screened, about 890 (0.31%) were called active. No stated cut-off is given here; in the data, active means inhibition mostly above about 52% (no sharp cut-off); inactive means mostly below about 76%. Only a selection was taken, and actives are over-represented in it overall.

Assay: cell-free HIV fusion peptide-binding blockers – biochemical, uHTS, fluorescence dequenching, primary screen (AID 1986)
Details: 30 min, stronger effect = higher value
[1] = measured here: repeat confirmation average inhibition, at 18.6 µM

| SMILES | inhibition (at 20 µM) | inhibition [1] [%] |
| --- | --- | --- |
| CC(C)n1c(=O)c(C=Nc2ccc(Cl)cc2)c(O)n(Cc2ccco2)c1=O | 52.7% (inactive) | 4.1 |
| O=C1N(c2cccc(Cl)c2)C(c2cccnc2)N2CCCN12 (configuration not stated) | -0.5% (inactive) |  |
| O=C(NCc1ccccn1)c1ccccc1Cl | -1.3% (inactive) |  |
| CC(C)n1c(=O)c(C=Nc2ccc(F)cc2)c(O)n(Cc2ccco2)c1=O | 0.1% (inactive) |  |
| CCOC(=O)Cn1cc(C=C2C(=O)N(C)C(=O)N(C)C2=O)c2ccccc21 | 58.4% (active) | 149 |
| CCOC(=O)C1CCN(Cc2ccc(Cl)nc2)CC1 | -0.9% (inactive) |  |
| COCCNC(=O)Cn1cc(/C=C2\C(=O)NC(=O)N(c3ccccc3F)C2=O)c2ccccc21 | 159% (inactive) |  |
| Cc1cc(/C=C2\C(=O)NC(=O)N(Cc3ccccc3)C2=O)c(C)n1-c1ccc(Cl)c(C(=O)O)c1 | 52.5% (active) |  |
| Cc1cc(/C=C2\C(=O)NC(=O)N(c3ccccc3)C2=O)c(C)n1-c1ccc(C(=O)O)c(Cl)c1 | 9.8% (inactive) |  |
| CCn1cc(C=C2C(=O)N(C)C(=O)N(C)C2=O)c2ccccc21 | 6.6% (inactive) |  |
| O=C1NC(=O)[C@]2(Cc3ccccc3N3CCN(c4ccccc4)CC32)C(=O)N1Cc1ccccc1 (some centres not stated) | 1.5% (inactive) |  |
| O=C(O)Cn1cc(C=C2C(=O)NC(=O)NC2=O)c2ccccc21 | 4.8% (inactive) |  |
| Cc1cc(/C=C2\C(=O)NC(=O)N(Cc3ccccc3Cl)C2=O)c(C)n1-c1ccc(C(=O)O)cc1 | 67.8% (inactive) | 40.6 |
| CCN1C(=O)NC(=O)/C(=C\c2cn(CC(=O)N3CCCCC3)c3ccccc23)C1=O | 92.7% (active) |  |
| COC(=O)Cn1cc(C=C2C(=O)NC(=O)NC2=O)c2ccccc21 | 10% (inactive) |  |
| CN1C(=O)C(=Cc2cn(CC(=O)N3CCCC3)c3ccccc23)C(=O)N(C)C1=O | 9.1% (inactive) |  |
| CC(C)n1c(=O)c(C=Nc2ccc(Br)cc2)c(O)n(Cc2ccco2)c1=O | 66.2% (active) |  |
| COC(=O)Cn1cc(C=C2C(=O)N(C)C(=O)N(C)C2=O)c2ccccc21 | 118% (active) | 98.7 |
| CCOC(=O)c1c(C)c(P(=S)(N2CCOCC2)N2CCOCC2)n(C)c1C | -1.8% (inactive) |  |
| CCN(CC)C(=O)Cn1cc(C=C2C(=O)N(C)C(=O)N(C)C2=O)c2ccccc21 | 9.3% (inactive) |  |
| COCCNC(=O)Cn1cc(C=C2C(=O)NC(=O)NC2=O)c2ccccc21 | 43.1% (inactive) |  |
| COCCCNC(=O)Cn1cc(/C=C2\C(=O)NC(=O)N(c3ccccc3F)C2=O)c2ccccc21 | 159% (inactive) |  |
| CC(Cc1ccccc1)[n+]1cc(/N=C(\[O-])Nc2ccccc2)on1 (configuration not stated) | -1.8% (inactive) |  |
| O=C(Cn1cc(C=C2C(=O)NC(=O)NC2=O)c2ccccc21)NCC1CCCO1 (configuration not stated) | 61.4% (active) | 112 |
| COCCNC(=O)Cn1cc(/C=C2\C(=O)NC(=O)N(c3cccc(C)c3C)C2=O)c2ccccc21 | 90.2% (active) | 50.7 |
| COc1ccc(-c2nc3ccc(C(=O)N4CCC5(CC4)OCCO5)cc3nc2-c2ccc(OC)cc2)cc1 | -1.1% (inactive) |  |
